Measured values taken from PubChem BioAssay (NCATS).
Inconclusive results are not listed. Entries that show only a call come without a potency. Calls of active or inactive are those of the source. Calls come from the whole dose curve; as a rule, active = well fitted curve in the direction sought with a large enough effect; inconclusive = small, poorly fitted or top-dose-only effect, or another doubt; inactive = no such curve, though single readings can be large; an effect the other way counts as inactive or inconclusive.

Assays:
[1] = qHTS for Inhibitors of Plasmodium falciparum (DD2) proliferation (AID 504314); note: potency is the fitted concentration of half-maximal effect
How it was run: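 SYBR Green growth assay: 72 h compound exposure of infected red cells (2.5% hematocrit, 0.3% parasitemia), then lysis and overnight dye staining, fluorescence 485/535 nm. Values scaled between DMSO and 0.29 uM artemisinin controls.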

[2] = qHTS for Inhibitors of Plasmodium falciparum (CP250) proliferation (AID 504320)
How it was run: (§1)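 Parasite growth measured as SYBR Green DNA fluorescence (ex 485, em 535 nm) after overnight lysis following 72 h culture at 37 °C, 0.3% parasitemia, 2.5% hematocrit. Values normalized against DMSO and 0.29 uM artemisinin controls, with plate-stack correction.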

[3] = qHTS for Inhibitors of Plasmodium falciparum (HB3) proliferation (AID 504318); note: nearly all actives have a fitted effect of over 60% in size; note: potency is the fitted concentration of half-maximal effect
How it was run: as §1

[4] = qHTS for Inhibitors of Plasmodium falciparum (7G8) proliferation (AID 504316); note: nearly all actives have a fitted effect of over 65% in size; note: potency is the fitted concentration of half-maximal effect
How it was run: as §1

C=CCN1c2ccccc2[C@]23C[C@@H](C(=O)OC)N(C(=O)c4ccc(Br)cc4)C2=NC(C(=O)OC)=C(C(=O)OC)[C@H]13
Potency [1]: inactive | Potency [2]: inactive

CCOC(=O)CCCNC(=O)N1CCc2nc(COc3ccccc3)c3c(c2C1)CO[C@@H](C)C3
Potency [1]: inactive | Potency [2]: inactive

COC(=O)CCC(=O)OC1(C)C(=O)C=C2C=C(C3CC3)N(CCc3ccccn3)C=C2C1=O (stereo unspecified)
Potency [1]: inactive | Potency [3]: inactive

COC(=O)[C@@H](NC(=O)N1CCc2nc(COc3ccccc3)c3c(c2C1)CO[C@@H](C)C3)C(C)C
Potency [1]: inactive | Potency [2]: inactive

C#CCCOC(=O)N1C2=NC(C(=O)OC)=C(C(=O)OC)[C@@H]3N(Cc4ccccc4)c4ccccc4[C@]23C[C@H]1C(=O)OC
Potency [1]: inactive | Potency [2]: inactive

CCC(=O)N1C2=C(c3ccccc3[C@@H]1CC(=O)Nc1ccc3ccccc3c1)[C@@H]1C(=O)N(c3ccccc3)C(=O)[C@@H]1[C@H](C)C2
Potency [1]: inactive | Potency [4]: 1900 nM (active) | Potency [2]: inactive

COC(=O)C1=C(C(=O)OC)[C@@H]2Nc3ccccc3[C@@]23C[C@@H](C(=O)OC)N(C(=O)c2cc(C)oc2C)C3=N1
Potency [1]: inactive | Potency [4]: 1690 nM (active) | Potency [2]: inactive

CCCCc1nc2c(c3c1C[C@H](C)OC3)CN(S(=O)(=O)c1c(C)noc1C)CC2
Potency [1]: inactive | Potency [3]: inactive | Potency [2]: inactive

C#CCCOC(=O)N1C2=NC(C(=O)OC)=C(C(=O)OC)[C@@H]3N(CC#CC)c4ccccc4[C@]23C[C@H]1C(=O)OC
Potency [1]: inactive | Potency [3]: inactive | Potency [2]: inactive

CCOC(=O)CN1C(=O)N[C@@H](c2ccccc2)[C@@H](C(=O)OC)[C@H]1C
Potency [1]: inactive | Potency [4]: inactive | Potency [2]: inactive

COC(=O)CCC(=O)OC1(C)C(=O)C2=CN(c3ccc(OC)cc3)C(c3ccc(OC)cc3)=CC2=C(Br)C1=O (stereo unspecified)
Potency [1]: inactive | Potency [3]: inactive | Potency [2]: inactive

CC1(OC(=O)CCc2ccccc2)C(=O)C=C2C=C(c3ccc(C#N)cc3)N(Cc3ccco3)C=C2C1=O (stereo unspecified)
Potency [1]: inactive | Potency [2]: inactive

COC(=O)[C@H]1[C@@H](C)N(CCc2cc(OC)c(OC)c(OC)c2)C(=O)N[C@H]1c1ccccc1
Potency [1]: inactive | Potency [3]: inactive | Potency [2]: inactive

CCCCS(=O)(=O)N1CCc2nc(-c3ccc(OC)cc3C)c3c(c2C1)CO[C@@H](c1ccccc1)C3
Potency [1]: inactive | Potency [2]: inactive

COCCN1C=C2C(=O)C(C)(OC(=O)CCC(=O)OC)C(=O)C=C2C=C1C1CC1 (stereo unspecified)
Potency [1]: inactive | Potency [3]: inactive

CC#CCN1c2ccccc2[C@]23C[C@@H](C(=O)OC)N(S(=O)(=O)c4c(C)noc4C)C2=NC(C(=O)OC)=C(C(=O)OC)[C@H]13
Potency [1]: inactive | Potency [2]: inactive

C=CCN1C=C2C(=O)C(C)(OC(=O)CCc3ccccc3)C(=O)C=C2C=C1c1ccc(C#N)cc1 (stereo unspecified)
Potency [1]: inactive | Potency [2]: inactive

COC/C=C/C1=CC2=CC(=O)C(C)(OC(=O)c3cnc4ccccc4n3)C(=O)C2=CN1Cc1ccc2c(c1)OCO2 (stereo unspecified)
Potency [1]: inactive | Potency [2]: inactive

COC(=O)CCC(=O)OC1(C)C(=O)C=C2C=C(C3CC3)N(c3ccc(OC)cc3)C=C2C1=O (stereo unspecified)
Potency [1]: inactive | Potency [2]: inactive

CCCCC1=CC2=CC(=O)C(C)(OC(=O)CC)C(=O)C2=CN1Cc1ccc2c(c1)OCO2 (stereo unspecified)
Potency [1]: inactive | Potency [3]: inactive | Potency [2]: inactive

COC(=O)C1=C(C(=O)OC)[C@@H]2N(C)c3ccc(OC)cc3[C@@]23C[C@@H](C(=O)OC)N(S(=O)(=O)c2ccc(C)cc2)C3=N1
Potency [1]: inactive | Potency [2]: inactive

COC(=O)[C@@H]1[C@@H](C)N(Cc2ccccc2)C(=O)N[C@H]1c1cccc(C(F)(F)F)c1
Potency [1]: inactive | Potency [3]: inactive | Potency [2]: inactive

COc1cc2c(cc1OC)[C@@H]1O[C@](CCCCN3C(=O)c4ccccc4C3=O)(C2)Oc2cc(C)n(-c3ccccc3)c(=O)c21
Potency [1]: 1690 nM (active) | Potency [3]: 1200 nM (active)

COC(=O)c1ccccc1S(=O)(=O)N1CCc2nc(-c3ccccc3)c3c(c2C1)CO[C@@H](C)C3
Potency [1]: inactive | Potency [4]: inactive | Potency [2]: inactive

CCOC(=O)CN1C(=O)N[C@@H](CCc2ccccc2)[C@H](C(C)=O)[C@H]1C
Potency [1]: inactive | Potency [4]: inactive | Potency [2]: inactive
